# Assay outcomes: PubChem, The Scripps Research Institute Molecular Screening Center
# NCOA2 inhibitor: inhibition of GAL4-SRC2 driven luciferase reporter, primary screen, SRC2 inhibitor project, cell-based, luminescence; Nuclear receptor coactivator 2 (Homo sapiens), Q15596; HEK293 GAL4-SRC2 luciferase reporter; inhibition, % at 9 µM; hit rate 0.17% among 370,000; AID 651957, 2012;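 active = inhibition above the mean inhibition of all tested compounds plus 3 SD, set per campaign, cut at about 52% in these data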;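 note: 0% = DMSO treated cells and 100% = cells given Gossypol at 36 µM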
# SRC1 inh: SRC1 coactivator transcriptional activity inhibitors, primary screen, cell-based, luminescence; HEK293 GAL4-SRC1 luciferase reporter; inhibition, % at 3.6 µM; hit rate 0.12% among 360,000; AID 588354, 2011;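 active = inhibition above the campaign mean plus 3 SD, with each screening campaign given its own cutoff, cut at about 60% in these data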;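 note: 0% = DMSO treated cells and 100% = gossypol at 36 µM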
# NR5A2 inv ag: LRH-1 (NR5A2) inverse agonists, primary screen, cell-based, luminescence, HEK293T, StAR-luciferase reporter; inhibition, % at 3.6 µM; LRH-1 transfected, 24 h; hit rate 0.13% among 360,000;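 active = inhibition above the mean inhibition of all tested compounds plus 3 SD, cut at about 73% in these data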;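 note: 0% = DMSO wells and 100% = reporter-only cells lacking LRH-1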
# Target sequence (O00482 whole entry, looked up): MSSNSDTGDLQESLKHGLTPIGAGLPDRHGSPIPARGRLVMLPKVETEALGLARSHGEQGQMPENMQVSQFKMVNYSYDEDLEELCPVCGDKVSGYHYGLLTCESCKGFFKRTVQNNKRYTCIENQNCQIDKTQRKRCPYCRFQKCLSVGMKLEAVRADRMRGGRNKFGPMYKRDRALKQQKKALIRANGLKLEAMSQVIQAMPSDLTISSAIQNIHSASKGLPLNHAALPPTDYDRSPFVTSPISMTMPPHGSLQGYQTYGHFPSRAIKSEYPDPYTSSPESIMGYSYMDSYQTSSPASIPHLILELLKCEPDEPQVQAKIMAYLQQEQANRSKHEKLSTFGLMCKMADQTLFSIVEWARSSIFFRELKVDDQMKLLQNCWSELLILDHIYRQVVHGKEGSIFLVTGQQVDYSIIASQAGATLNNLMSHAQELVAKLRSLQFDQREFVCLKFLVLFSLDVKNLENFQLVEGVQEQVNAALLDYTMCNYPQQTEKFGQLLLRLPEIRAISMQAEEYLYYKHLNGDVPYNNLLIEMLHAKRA
# NCOA3 inh: SRC3 coactivator transcriptional activity inhibitors, primary screen, cell-based, luminescence; Nuclear receptor coactivator 3 (Homo sapiens), Q9Y6Q9; HEK293 GAL4-SRC3 luciferase reporter; inhibition, % at 3.6 µM; hit rate 0.17% among 360,000; AID 588352, 2011;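 active = inhibition above a per-campaign cutoff, the mean of all compounds plus 3 SD, cut at about 60% in these data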;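 note: 0% = DMSO-treated cells and 100% = gossypol-treated cells at 36 µM; higher means less SRC3-driven luciferase light from the GAL4 reporter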
# NR2F2 inh: NR2F2 transcriptional activity inhibitors, primary screen, cell-based, luciferase reporter, HEK293T, luminescence; COUP transcription factor 2 (Homo sapiens), P24468; HEK293T NGFI-A luciferase reporter; inhibition, % at 8.6 µM; hit rate 0.7% among 370,000; AID 686940, 2013;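 active = inhibition above a per-plate cutoff, mean inhibition of test wells between control levels plus 3 SD, cut at about 38% in these data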;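 note: cells cotransfected with COUP-TFII expression vector driving the NGFI-A reporter; 0% = median of COUP-TF2 test wells and 100% = reporter-only cells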
# GalR3 antagonist: GalR3 antagonists in HEK293 cells, primary screen, cell-based, fluorescence readout | Galanin receptor type 3 (Homo sapiens), O60755 | HEK293 GalR3-CNG cAMP membrane potential fluorescence; galR3 body fused to GalR1 C-terminus | inhibition, % at 3 µM | hit rate 0.44% among 360,000 | AID 651719, 2012;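 active = inhibition above the screen-wide average plus 3 SD, cut at about 13% in these data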;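 note: forskolin and galanin both at EC90 stimulate the cells; cAMP rise reported by CNG channel membrane potential dye signal; 0% = forskolin plus galanin with DMSO and 100% = forskolin alone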
# Gal4-VP16 ctr: Gal4-VP16 luciferase reporter inhibitors, counter-screen for COUP-TFII antagonist project, cell-based, luminescence, HEK293 | shares compounds with NR2F2 inh | inhibition, % at 8.5 µM | hit rate 25% among 2,500; in the data active = inhibition above about 13%
# COUP-TFII conf: NR2F2 transcriptional activity inhibitors, confirmation, cell-based, luciferase reporter, HEK293, triplicate; shares compounds with NR2F2 inh; HEK293 NGFI-A luciferase reporter, luminescence; inhibition, % at 8.5 µM; hit rate 45% among 2,500; AID 687008, 2013;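 active = mean inhibition over three repeats above a set limit taken from the earlier primary screen, cut at about 38% in these data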;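 note: 100% = cells given the luciferase reporter alone without the COUP-TF2 vector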
# * hit, by the source's call; . = no result shown. This is a sample that favours compounds with a hit; in the whole collection about 1.1% have one here.
SMILES,NCOA2 inhibitor,SRC1 inh,NR5A2 inv ag,NCOA3 inh,NR2F2 inh,GalR3 antagonist,Gal4-VP16 ctr,COUP-TFII conf
NC(=O)c1sc2nc3c(c(-c4cccnc4)c2c1N)CCC3,-8,10,-1,19,-2,-7,.,.
COc1ccc(CC(=O)Nc2ccc3c(c2)CCC3)cc1OC,-5,25,23,27,50*,-7,-4,12
Nc1cccc(-c2cc3ccccc3oc2=O)c1,46,16,9,21,57*,-5,8,7
Cc1cc(C)n2nc(SC(C)C(=O)Nc3ccccc3F)nc2n1 (stereo not drawn),23,1,-4,4,-9,-1,.,.
O=C(Cc1c(Cl)cccc1Cl)Nc1ccncc1Cl,2,12,24,14,6,-4,.,.
Cc1ccccc1CN1CCCCC(NC(=O)c2ccc(COc3ccccc3)cc2)C1=O (stereo not drawn),25,.,.,.,68*,.,1,49*
COc1cc2c(cc1OC)-c1cc(Nc3ccc(F)cc3)nc(=O)n1CC2,-8,-21,-2,-38,-33,9,.,.
O=C(O)C12CC3CC(C1)CC(n1ncc(NCc4ccco4)c(Cl)c1=O)(C3)C2,10,-2,3,12,1,3,.,.
N#Cc1ccc(NCCCN2CCC(C(O)(c3ccccc3)c3ccccc3)CC2)cc1,-12,.,.,.,-26,.,.,.
CCCCOc1ccc(C(=O)NC2CCCCN(Cc3cccc(Cl)c3)C2=O)cc1 (stereo not drawn),11,.,.,.,38*,.,-1,23
COC(=O)C1=C(C)N(CCc2c[nH]c3ccccc23)C(=O)C1,-4,-13,-14,-6,-7,-5,.,.
Cc1csc2ncnc(N3CCN(C(=O)Nc4ccc(OC(F)(F)F)cc4)CC3)c12,41,-7,-2,32,39*,-6,6,28
COc1cc2ncnc(NCc3ccccc3)c2cc1OC,11,11,-2,-7,11,1,.,.
CCc1ccc(CNC(=O)c2cc3c(C)nc4ccccc4c3o2)cc1,41,2,14,6,51*,.,6,37
COc1cccc(NS(=O)(=O)c2ccc3c(c2)N(C(C)=O)CCS3)c1,9,-1,-3,-1,-1,-9,.,.
COc1cc(C(=O)NC2CCCc3c2cnn3-c2ccccc2F)cc(OC)c1OC (stereo not drawn),10,16,33,37,46*,-10,-9,19
CC(=O)c1c(C)[nH]c(C(=O)COC(=O)c2nccnc2N)c1C,-4,2,-10,-5,12,-5,.,.
O=C(Nc1cc(Sc2ccccn2)cc([N+](=O)[O-])c1)c1cccc(F)c1,12,-7,20,12,42*,1,-1,19
CN(CC(=O)Nc1ccc(Cl)c(C(F)(F)F)c1)C(=O)Cc1n[nH]c(=O)c2ccccc12,28,-13,-22,16,46*,-6,-5,10
Cc1ccc(/C=C2\SC(=S)N(CCCC(=O)Nc3ccccn3)C2=O)cc1,89*,48,42,57,81*,-4,40*,35
C(=NN1CCCCCC1)c1cccc2ccccc12,-2,-3,12,2,-8,-7,.,.
CCC(NC(=O)c1ccccc1NC(=O)C(C)(C)C)C(=O)N1CC(C)OC(C)C1 (stereo not drawn),-20,1,17,9,6,3,.,.
CCCCCc1cc(O)c2c(C)cc(=O)oc2c1,7,-2,3,18,41*,-6,-20,-3
Cc1sc(NC(=O)CN2CCOCC2)nc1-c1ccc2c(c1)CCN2S(=O)(=O)c1ccccc1,-6,19,18,19,65*,-7,9,56*
CC(=O)c1c(C)[nH]c(C(=O)OCC(=O)Nc2ccc(Cl)cc2[N+](=O)[O-])c1C,32,20,44,36,63*,71*,5,60*
SMILES,NCOA2 inhibitor,SRC1 inh,NR5A2 inv ag,NCOA3 inh,NR2F2 inh,GalR3 antagonist,Gal4-VP16 ctr,COUP-TFII conf
COc1ccc([C@H]2CC(=O)C=C(c3ccnc4ccc(Cl)cc34)C2)cc1,-16,31,21,22,69*,7,12,65*
CCOC(=O)C1(Cc2ccccc2)CCN(Cc2ccccc2OC)CC1,11,.,.,.,1,.,.,.
CN(c1ccccc1)S(=O)(=O)c1cccc(NC(=O)CN2C(=O)NC3(CCCCC3)C2=O)c1,26,3,-7,-12,11,-4,.,.
O=C(NC1CCCC1)C(c1ccccc1)n1c(CSCCOc2ccccc2)nc2ccccc21 (stereo not drawn),77*,.,20,.,59*,-8,46*,50*
CCOC(=O)c1cccc(NS(=O)(=O)c2ccc(NC(C)=O)cc2)c1,44,39,16,34,39*,-6,7,22
Cc1cc(=O)n(-c2ccc(O)cc2)[nH]1,20,13,18,32,42*,-3,-5,-15
COC(=O)c1cc(-c2ccc(Oc3ccccc3)cc2)c(=O)n2c1CCC2,-2,.,.,.,-12,.,.,.
CC(=O)Nc1cccc(O)c1,-4,1,-1,5,0,1,.,.
CCOC(=O)C(=N/O)/C(C)=N/NC(=O)C(=O)Nc1ccc(Cl)cc1,6,-8,12,10,10,-6,.,.
NC(=O)c1cccc(-c2noc(-c3ccccc3F)n2)c1,13,-4,12,15,58*,-3,22*,34
O=C(COC(=O)c1cc(-c2ccc(Cl)s2)nc2ccccc12)NCc1ccco1,-25,-16,-24,7,-3,5,.,.
Cc1ccc(C(c2nnnn2C2CCCC2)N2CCN3CCCC3C2)cc1 (stereo not drawn),5,0,-10,11,10,-6,.,.
CC(C)c1ccc(/C=C2\SC(=S)N(CCC(=O)N3CCCCC3CCO)C2=O)cc1 (stereo not drawn),48,26,-5,42,41*,-10,-30,10
